Results: PubChem BioAssay AID1159580 (chemical genetic matrix, 2015)
Several values for one entry are separate records, joined by “and”; a condition that tells them apart may be missing. Equal values may be shown once. Out of some 5,500 compounds screened, about 2,000 (36%) were called active. Inconclusive results (about 18%) are left out. No stated cut-off is given here; in the data, active means normalized growth mostly below about 0.91 (no sharp cut-off); inconclusive means no clear call, values can overlap the other calls; inactive means mostly above about 0.92. The list shows a part of the results.

Assay: chemical genetic growth profiling, strain panel (AID 1159580);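 further: tested at 20 µM; growth read once vehicle control cultures reached saturation at 30 °C; 1 = growth at the plate median or of vehicle wells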
Conditions: S. cerevisiae deletion strains, growth OD

Measured: normalized growth

O=C(O)CCCOc1ccc(Cl)cc1Cl
active: locus YBR171W, strain sec66, stronger effect = lower value 0.888 | locus YDR137W, strain rgp1, stronger effect = lower value 0.817 | locus YHR079C, strain IRE1, stronger effect = lower value 0.757 | locus YJL129C, strain trk1, stronger effect = lower value 0.847 | locus YJR066W, strain TOR1, stronger effect = lower value 0.779
inactive: locus YAL013W, strain DEP1, stronger effect = lower value 0.993 | locus YAL021C, strain ccr4, stronger effect = lower value 0.941 | locus YAL026C, strain drs2, stronger effect = lower value 0.931 | locus YAL030W, strain snc1, stronger effect = lower value 0.944 | locus YBL061C, strain skt5, stronger effect = lower value 0.948 | locus YBR009C, strain hhf1, stronger effect = lower value 0.951 | locus YBR021W, strain FUR4, stronger effect = lower value 0.97 | locus YBR023C, strain chs3, stronger effect = lower value 0.954 | locus YBR229C, strain ROT2, stronger effect = lower value 1.01 | locus YBR231C, strain swc5, stronger effect = lower value 0.962 | locus YBR279W, strain paf1, stronger effect = lower value 0.962 | locus YCL011C, strain gbp2, stronger effect = lower value 0.957 | locus YCL016C, strain dcc1, stronger effect = lower value 0.958 | locus YCL029C, strain bik1, stronger effect = lower value 1 | locus YCL061C, strain MRC1, stronger effect = lower value 0.938 | locus YCL069W, strain vba3, stronger effect = lower value 0.944 | locus YCR088W, strain abp1, stronger effect = lower value 0.929 | locus YDL005C, strain med2, stronger effect = lower value 0.946 | locus YDL035C, strain GPR1, stronger effect = lower value 1.01 | locus YDL040C, strain nat1, stronger effect = lower value 0.961 | locus YDL074C, strain BRE1, stronger effect = lower value 1 | locus YDL101C, strain DUN1, stronger effect = lower value 1.01 | locus YDL134C, strain PPH21, stronger effect = lower value 0.999 | locus YDL185W, strain tfp1, stronger effect = lower value 0.986 | locus YDL192W, strain arf1, stronger effect = lower value 1.02 | locus YDR001C, strain nth1, stronger effect = lower value 0.942 | locus YDR069C, strain doa4, stronger effect = lower value 0.955 | locus YDR101C, strain arx1, stronger effect = lower value 1.01 | locus YDR150W, strain NUM1, stronger effect = lower value 0.994 | locus YDR159W, strain sac3, stronger effect = lower value 0.902 | locus YDR162C, strain NBP2, stronger effect = lower value 0.99 | locus YDR195W, strain ref2 0.955 | locus YDR297W, strain sur2, stronger effect = lower value 0.962 | locus YDR318W, strain mcm21, stronger effect = lower value 1.01 | locus YDR334W, strain swr1, stronger effect = lower value 0.945 | locus YDR335W, strain msn5, stronger effect = lower value 0.943 | locus YDR388W, stronger effect = lower value 1.01 | locus YDR392W, strain spt3, stronger effect = lower value 0.893 | locus YDR502C, strain sam2, stronger effect = lower value 1.01 | locus YEL003W, strain gim4, stronger effect = lower value 0.963 | locus YEL037C, strain rad23, stronger effect = lower value 0.954 | locus YEL061C, strain CIN8 (second series), stronger effect = lower value 0.929 | locus YEL061C, strain CIN8, stronger effect = lower value 0.998 | locus YER015W, strain faa2, stronger effect = lower value 0.969 | locus YER016W, strain bim1, stronger effect = lower value 0.962 | locus YER110C, stronger effect = lower value 1.01 | locus YER111C, strain swi4, stronger effect = lower value 0.944 | locus YER155C, strain BEM2 (second series), stronger effect = lower value 0.887 | locus YER155C, strain BEM2, stronger effect = lower value 0.98 | locus YER167W, strain BCK2, stronger effect = lower value 0.991 | locus YFR010W, strain ubp6, stronger effect = lower value 0.951 | locus YGL078C, strain dbp3, stronger effect = lower value 1.01 | locus YGL086W, strain mad1, stronger effect = lower value 0.99 | locus YGL167C, strain pmr1, stronger effect = lower value 0.929 | locus YGL173C, strain kem1, stronger effect = lower value 0.952 | locus YGL227W, strain vid30, stronger effect = lower value 0.93 | locus YGL240W, strain doc1, stronger effect = lower value 0.912 | locus YGL248W, strain PDE1, stronger effect = lower value 1.01 | locus YGL253W, strain hxk2, stronger effect = lower value 0.939 | locus YGR078C, strain PAC10, stronger effect = lower value 1.01 | locus YGR135W, strain pre9, stronger effect = lower value 1.01 | locus YGR229C, strain SMI1, stronger effect = lower value 1.03 | locus YGR252W, strain gcn5, stronger effect = lower value 0.982 | locus YHR013C, strain ard1, stronger effect = lower value 0.93 | locus YHR027C, strain rpn1, stronger effect = lower value 0.938 | locus YHR079C, strain IRE1 (second series), stronger effect = lower value 1.01 | locus YHR094C, strain hxt1, stronger effect = lower value 1.01 | locus YHR129C, strain ARP1, stronger effect = lower value 0.993 | locus YHR142W, strain chs7, stronger effect = lower value 0.939 | locus YHR200W, strain rpn10, stronger effect = lower value 1 | locus YIL066C, strain RNR3, stronger effect = lower value 1.01 | locus YIL073C, strain SPO22, stronger effect = lower value 1.1 | locus YIL125W, strain kgd1, stronger effect = lower value 0.991 | locus YIR030C, strain dcg1, stronger effect = lower value 1.01 | locus YJL092W, strain hpr5, stronger effect = lower value 0.94 | locus YJL095W, strain BCK1 (second series), stronger effect = lower value 0.95 | locus YJL115W, strain asf1, stronger effect = lower value 0.922 | locus YJL134W, strain LCB3, stronger effect = lower value 0.998 | locus YJL154C, strain vps35, stronger effect = lower value 0.948 | locus YJL164C, strain tpk1, stronger effect = lower value 0.961 | locus YJL166W, strain qcr8, stronger effect = lower value 0.942 | locus YJL168C, strain set2, stronger effect = lower value 1.01 | locus YJL187C, strain SWE1 (second series), stronger effect = lower value 0.999 | locus YJL187C, strain SWE1, stronger effect = lower value 0.947 | locus YJR043C, strain POL32, stronger effect = lower value 0.997
1.01 (inactive) and 0.838 (active): locus YJL095W, strain BCK1, stronger effect = lower value
0.999 (inactive) and 0.829 (active): locus YHR030C, strain SLT2, stronger effect = lower value
